CYP2C9 inh: human CYP2C9 inhibition | inhibition, % at 5 µM | CYP2C9 Supersomes, luciferin-H conversion, luminescence | P11712 | hit rate 20% among 96,000;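 active = blocking of liver enzyme CYP2C9 beyond about 50% at 5 µM, limit read from the data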
Cav3 T inh: human Cav3.2 channel inhibition, primary screen | Cav3.2-expressing cells, Fluo-4 calcium fluorescence FDSS; stronger effect = lower value | B-score at 10 µM | hit rate 4% among 100,000 | AID 449739;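 active = single-dose well whose peak fluorescence ratio is a statistical outlier from its plate by either plate-standardised score or position-corrected B-score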
CYP2C19 inhib: human CYP2C19 inhibition; hit rate 21% among 96,000; inhibition, % at 5 µM; CYP2C19 Supersomes, luciferin-H EGE luminescence, 30 min; P33261;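 active = CYP2C19 inhibition above a set limit at 5 µM in the primary screen, cut at about 50% in these data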
CYP2C9 act: increases human cytochrome P450 2C9 activity | recombinant CYP2C9, luciferin-H conversion, luminescence; stronger effect = higher value; factor 1 = untreated enzyme, 0 = blocked | activation factor at 5 µM | hit rate 1.4% among 96,000 | AID 1024;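 active = activation factor of 2 or more for CYP2C9 at a 5 µM dose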
CYP2C19 act: increases human CYP2C19 enzyme activity; P33261; 96,000 tested, under 10 active; activation factor at 5 µM; recombinant CYP2C19, luciferin-H EGE luminescence; stronger effect = higher value; 0 = fully inhibited enzyme, 1 = untreated enzyme;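 active = activation factor of at least 2 at 5 µM in the primary screen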
Numbers stand for hits. In the library only some 27% were active in any assay of this set; here they are far more common.

How did NC(=O)C1CCCN(C(=O)NC2CCCCC2)C1 (stereo not drawn) do in these assays?
CYP2C9 inh: inactive; Cav3 T inh: inactive; CYP2C19 inhib: inactive; CYP2C9 act: inactive; CYP2C19 act: inactive

How did Cc1occc1C(=O)NNC(=S)Nc1ccccc1 do in these assays?
CYP2C9 inh: inactive; Cav3 T inh: inactive; CYP2C19 inhib: inactive; CYP2C9 act: inactive; CYP2C19 act: inactive

Results for CS(=O)(=O)N(CC(=O)Nc1ccccc1Sc1ccccc1)C1CCCCC1 ?
CYP2C9 inh: inactive; Cav3 T inh: -5.9; CYP2C19 inhib: inactive; CYP2C9 act: inactive; CYP2C19 act: inactive

What do the screens show for `Fc1ccccc1NC(=S)N/N=C/c1ccccc1Br`?
CYP2C9 inh: inactive; Cav3 T inh: inactive; CYP2C19 inhib: inactive; CYP2C9 act: inactive; CYP2C19 act: inactive

How did CCn1c(CNc2cccc(Cl)c2)nnc1SCc1ccccc1 do in these assays?
CYP2C9 inh: inactive; Cav3 T inh: inactive; CYP2C19 inhib: 56; CYP2C9 act: inactive; CYP2C19 act: inactive

What do the screens show for `O=C(NCc1ccccn1)C1CC(c2ccc(Cl)c(Cl)c2)=NO1` (stereo not drawn)?
CYP2C9 inh: inactive; Cav3 T inh: inactive; CYP2C19 inhib: inactive; CYP2C9 act: inactive; CYP2C19 act: inactive

What do the screens show for `Cc1ccc(S(=O)(=O)CNC(=S)c2ccc3ccccc3c2)cc1`?
CYP2C9 inh: 60; Cav3 T inh: inactive; CYP2C19 inhib: 60; CYP2C9 act: inactive; CYP2C19 act: inactive

What do the screens show for `NC(=O)C1CCN(S(=O)(=O)c2cccc(C(=O)O)c2)CC1`?
CYP2C9 inh: inactive; Cav3 T inh: inactive; CYP2C19 inhib: inactive; CYP2C9 act: inactive; CYP2C19 act: inactive

Results for Cc1nnsc1C(=O)NC1CCCCC1 ?
CYP2C9 inh: inactive; Cav3 T inh: inactive; CYP2C19 inhib: inactive; CYP2C9 act: inactive; CYP2C19 act: inactive

What do the screens show for `CCN(CC)c1ccc(NC(=O)/C=C\c2ccccc2Cl)cc1`?
CYP2C9 inh: inactive; Cav3 T inh: inactive; CYP2C19 inhib: 71; CYP2C9 act: 2.3; CYP2C19 act: inactive

How did COc1cccc(C2C=C(c3ccc(OC)cc3OC)Nc3nnnn32)c1 (stereo not drawn) do in these assays?
CYP2C9 inh: 76.9; Cav3 T inh: inactive; CYP2C19 inhib: 57.9; CYP2C9 act: inactive; CYP2C19 act: inactive

How did Cc1cc(C(=O)NCc2cccnc2)n(-c2ccccc2)n1 do in these assays?
CYP2C9 inh: inactive; Cav3 T inh: inactive; CYP2C19 inhib: 59.7; CYP2C9 act: inactive; CYP2C19 act: inactive

Results for CCCCCn1c(CCC(=O)Oc2ccccc2OC)nc2c1c(=O)[nH]c(=O)n2CCCC ?
CYP2C9 inh: inactive; Cav3 T inh: inactive; CYP2C19 inhib: inactive; CYP2C9 act: inactive; CYP2C19 act: inactive

Results for Cc1sc2nc(CN3CCOCC3)nc(NCCc3ccccc3)c2c1C ?
CYP2C9 inh: 90.1; Cav3 T inh: inactive; CYP2C19 inhib: inactive; CYP2C9 act: inactive; CYP2C19 act: inactive

Results for N#C/C(=C(/O)CN1C(=O)c2ccccc2C1=O)c1nc2ccccc2[nH]1 ?
CYP2C9 inh: 50.8; Cav3 T inh: inactive; CYP2C19 inhib: inactive; CYP2C9 act: inactive; CYP2C19 act: inactive

How did O=C(Nc1cc(S(=O)(=O)N2CCOCC2)ccc1O)c1ccco1 do in these assays?
CYP2C9 inh: inactive; Cav3 T inh: inactive; CYP2C19 inhib: inactive; CYP2C9 act: inactive; CYP2C19 act: inactive

What do the screens show for `COc1cc(CCC(=O)N2CCN(c3ccc(N4CCOCC4)nn3)CC2)cc(OC)c1OC`?
CYP2C9 inh: inactive; CYP2C19 inhib: inactive; CYP2C9 act: inactive; CYP2C19 act: inactive

Results for COc1ccc(-c2nnc(SCC(=O)c3ccc[nH]3)o2)cc1 ?
CYP2C9 inh: inactive; Cav3 T inh: inactive; CYP2C19 inhib: inactive; CYP2C9 act: inactive; CYP2C19 act: inactive

What do the screens show for `O=C(CSc1nnnn1Cc1ccccc1)Nc1ccc2c(c1)OCO2`?
CYP2C9 inh: inactive; Cav3 T inh: inactive; CYP2C19 inhib: inactive; CYP2C9 act: inactive; CYP2C19 act: inactive

What do the screens show for `CCn1c(SCC(=O)NC(C)c2ccccc2)nc2ccccc21` (stereo not drawn)?
CYP2C9 inh: inactive; Cav3 T inh: inactive; CYP2C19 inhib: 54; CYP2C9 act: inactive; CYP2C19 act: inactive

What do the screens show for `CCn1c(CSc2nnc(-c3ccoc3C)n2C)nc2cc(S(=O)(=O)N(C)C)ccc21`?
Cav3 T inh: inactive

What do the screens show for `Cc1cc(NC(=O)CSc2nnc(C)c(=O)[nH]2)no1`?
CYP2C9 inh: inactive; Cav3 T inh: inactive; CYP2C19 inhib: inactive; CYP2C9 act: inactive; CYP2C19 act: inactive

Results for Cc1ccccc1-n1nnnc1SCC(N)=O ?
CYP2C9 inh: inactive; Cav3 T inh: inactive; CYP2C19 inhib: inactive; CYP2C9 act: inactive; CYP2C19 act: inactive

Results for COc1ccccc1NC(=S)NCCc1ccc(Cl)cc1 ?
CYP2C9 inh: inactive; Cav3 T inh: inactive; CYP2C19 inhib: 71; CYP2C9 act: inactive; CYP2C19 act: inactive

How did C/C(=N\NC(=O)CSCc1ccc(Cl)cc1)c1ccc2c(c1)OCCO2 do in these assays?
CYP2C9 inh: 64.4; Cav3 T inh: inactive; CYP2C19 inhib: 84.1; CYP2C9 act: inactive; CYP2C19 act: inactive

How did CCOC(=O)N1CCN(C(=O)CN(c2cccc(C)c2)S(=O)(=O)c2ccc(C)cc2)CC1 do in these assays?
CYP2C9 inh: 73.6; Cav3 T inh: inactive; CYP2C19 inhib: 72.4; CYP2C9 act: inactive; CYP2C19 act: inactive

How did C=CCNC(=O)c1ccccc1NC(=O)c1ccc(Cl)c(S(=O)(=O)Nc2ccccc2)c1 do in these assays?
CYP2C9 inh: 62; Cav3 T inh: inactive; CYP2C19 inhib: 62; CYP2C9 act: inactive; CYP2C19 act: inactive

How did CN(C(=O)c1cnc(N2CCN(c3ncccn3)CC2)c2ccccc12)c1ccc(Cl)cc1 do in these assays?
CYP2C9 inh: 69.6; CYP2C19 inhib: 88.1; CYP2C9 act: inactive; CYP2C19 act: inactive

How did COc1ccccc1NC(=O)CCN1CC(C)OC(C)C1 (stereo not drawn) do in these assays?
Cav3 T inh: inactive

Results for N/C(Cc1ccc([N+](=O)[O-])cc1)=N\OC(=O)c1ccc2ccccc2c1 ?
CYP2C9 inh: inactive; Cav3 T inh: inactive; CYP2C19 inhib: inactive; CYP2C9 act: inactive; CYP2C19 act: inactive

What do the screens show for `O=C(NCCCn1ccnc1)c1cc(C(=O)C2CC2)c[nH]1`?
CYP2C9 inh: 61; Cav3 T inh: inactive; CYP2C19 inhib: 56; CYP2C9 act: inactive; CYP2C19 act: inactive

What do the screens show for `O=S(=O)(c1ccccc1)c1nc(-c2ccco2)oc1NCCCN1CCOCC1`?
CYP2C9 inh: inactive; Cav3 T inh: inactive; CYP2C19 inhib: inactive; CYP2C9 act: inactive; CYP2C19 act: inactive

How did COCCN1CCn2c(nc3cc(NC(=O)c4cccs4)ccc32)C1 do in these assays?
CYP2C9 inh: inactive; Cav3 T inh: inactive; CYP2C19 inhib: inactive; CYP2C9 act: inactive; CYP2C19 act: inactive

How did Cc1nnc(SCCn2c(N(C)Cc3ccccc3)nc3c2c(=O)n(C)c(=O)n3C)s1 do in these assays?
Cav3 T inh: inactive

Results for CC1CCN(CCC(=O)Nc2ccc3c(c2)CCC3)CC1 ?
Cav3 T inh: inactive

How did CCC(=O)Nc1cc2c(cc1C(C)=O)OCCO2 do in these assays?
Cav3 T inh: inactive

Source: PubChem (several laboratories)
